SMN2 splice enh: qHTS Assay for Enhancers of SMN2 Splice Variant Expression; HEK293 SMN2-luciferase splicing reporter, luminescence, 30-36 h; Potency, µM (series often up to 46.1 µM), for the others: at the highest dose activity change, positive = activation, most hits filed as activators; AID 1458, 2008; hit rate 2.8% among 210,000; also: % of control where 0% means no effect; nearly all actives have a fitted effect of over 55% in size
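HEK293 cells carry an SMN2 […]–luciferase reporter in which exon 7 inclusion puts luciferase in frame. Cells were plated 10-12 h before compound addition, then incubated 30-36 h at 37C. ONE-Glo luminescence was read; sodium butyrate at 4.5 mM final served as control.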
FLuc counter: qHTS profiling assay for firefly luciferase inhibitor/activator using purifed enzyme and Km concentrations of substrates (counterscreen for miR-21 project). hit rate 6.9% among 360,000. Luciferin 4-monooxygenase (Photinus pyralis), P08659. Potency, µM (highest dose often 57.5 µM), without a hit: at the highest dose activity change, negative = inhibition, usual class: inhibitors. purified FLuc, Km substrates, luminescence inhibition;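 also: plate controls were vehicle for no effect and reference inhibitor for full effect; nearly all actives have a fitted effect of over 55% in size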
Target sequence (P08659 whole entry, looked up): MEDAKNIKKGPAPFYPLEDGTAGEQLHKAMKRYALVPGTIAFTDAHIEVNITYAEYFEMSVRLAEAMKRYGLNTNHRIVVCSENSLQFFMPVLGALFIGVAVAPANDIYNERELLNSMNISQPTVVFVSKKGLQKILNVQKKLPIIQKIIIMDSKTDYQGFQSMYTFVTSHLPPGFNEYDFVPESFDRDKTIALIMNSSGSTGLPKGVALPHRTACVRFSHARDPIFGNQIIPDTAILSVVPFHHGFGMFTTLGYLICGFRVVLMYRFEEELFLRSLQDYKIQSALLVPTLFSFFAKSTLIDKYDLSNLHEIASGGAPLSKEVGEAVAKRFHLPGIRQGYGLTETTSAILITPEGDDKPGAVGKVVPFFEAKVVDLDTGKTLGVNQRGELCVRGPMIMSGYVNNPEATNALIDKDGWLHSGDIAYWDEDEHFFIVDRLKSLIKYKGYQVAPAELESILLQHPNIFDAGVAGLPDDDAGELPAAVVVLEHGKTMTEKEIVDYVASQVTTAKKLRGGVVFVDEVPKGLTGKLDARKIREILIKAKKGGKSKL
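Purified P. pyralis luciferase (10nM final) with 10uM D-luciferin and 10uM ATP (Km levels) in 50mM Tris acetate pH 7.5, 10mM Mg acetate, 0.01% Tween-20, 0.05% BSA; qHTS 6-point titration, ~60 µM downward; luminescence read.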
Rab9 prom act: qHTS Assay for Rab9 Promoter Activators; Potency, µM (series often up to 9.22 µM), for the others: at the top dose activation, negative = inhibition, most hits filed as activators; hit rate 2.8% among 320,000; Huh7 Rab9 promoter-luciferase reporter, luminescence, 24 h; also: % of control where 0% means no effect; nearly all actives have a fitted effect of over 60% in size
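Huh7 reporter line, Rab9 promoter upstream of luciferase. Compound exposure 24 h at 37 °C in reduced-serum medium with 10% FBS. Read-out: luminescence.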
NPC1 promoter act: qHTS Assay for NPC1 Promoter Activators; Huh7 NPC1 promoter luciferase reporter, 24 h; hit rate 2.4% among 320,000; Potency, µM (highest dose often 9.22 µM), without a hit: at the highest dose activation, most hits filed as activators; also: % of control where 0% means no effect; nearly all actives have a fitted effect of over 60% in size
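Readout is luciferase luminescence, reflecting NPC1 promoter activation in stably transfected Huh7 cells after 24 h compound exposure at 37 °C in reduced-serum medium with 10% FBS.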
ELG1 genotox: qHTS screen for small molecules that induce genotoxicity in human embryonic kidney (HEK293T) cells expressing luciferase-tagged ELG1 | HEK293T ELG1-luciferase reporter, luminescence, 16 h | Potency, µM (doses to about 46 µM), without a hit: at the top dose activity change, positive = activation, most hits filed as activators | hit rate 1.3% among 330,000 | AID 504466, 2011; also: % of control where 0% means no effect; nearly all actives have a fitted effect of over 60% in size
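DMSO vehicle served as control against compound-treated ELG1-luciferase HEK293T cells; exposure lasted 16 hr at 37 °C and 5% CO2, followed by ONE-Glo luminescence detection after 30 min.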
Starred values were filed as active, the others as inactive; [ ] = dose if it differs, or a comment. In the library only some 7.5% were active in any assay of this set; here they are far more common. Calls follow the shape of the dose curve; as a rule, active = well fitted curve in the direction sought with a large enough effect; inconclusive = small, poorly fitted or top-dose-only effect, or another doubt; inactive = no such curve, though single readings can be large; an effect the other way counts as inactive or inconclusive. Potency is read from the fitted curve at half-maximal effect.

Results for Cn1c(SCC(=O)Nc2ccc(C(N)=O)cc2)nnc1-c1cccs1 ?
FLuc counter: 0%; Rab9 prom act: -3%; NPC1 promoter act: 1%; ELG1 genotox: 0%

What do the screens show for `CC(C)(C)NC(=O)N1CCN(c2nc(-c3ccccc3)ns2)CC1`?
FLuc counter: -55%; Rab9 prom act: 3.5µM*; NPC1 promoter act: inconclusive; ELG1 genotox: 14%

How did COc1ccc(NC(=O)CCN2C(=O)c3ccccc3C2=O)cc1 do in these assays?
FLuc counter: 4%; Rab9 prom act: 4%; NPC1 promoter act: -5%; ELG1 genotox: 0%

Results for CN(C)c1ccc(NC(=O)CCN2C(=O)c3cccc([N+](=O)[O-])c3C2=O)cc1 ?
FLuc counter: inconclusive; Rab9 prom act: 8%; NPC1 promoter act: -2%; ELG1 genotox: 4%

How did Cc1ccc(-n2[nH]c(=O)c(-c3ccccn3)c2C)cc1 do in these assays?
FLuc counter: 0.3µM*; Rab9 prom act: 0.45µM*; NPC1 promoter act: inconclusive; ELG1 genotox: inconclusive

How did Cc1oncc1C(=O)Nc1ccc2ccccc2c1 do in these assays?
FLuc counter: 19µM*; Rab9 prom act: inconclusive; NPC1 promoter act: inconclusive; ELG1 genotox: inconclusive

How did Cc1ccc(-c2cc(-c3ccc4c(c3)NC(=O)CO4)nc3c2COc2ccc(C)cc2-3)cc1 do in these assays?
SMN2 splice enh: 2%; FLuc counter: inconclusive

What do the screens show for `COc1ccccc1Nc1ncccc1C(=O)O`?
SMN2 splice enh: -8%; FLuc counter: -19%; Rab9 prom act: 5%; NPC1 promoter act: -5%; ELG1 genotox: 0%

What do the screens show for `Cc1cc(C(=O)CSc2nnc3ccccn23)c(C)n1-c1ccccc1`?
SMN2 splice enh: -47%; FLuc counter: 0.19µM*; Rab9 prom act: inconclusive; NPC1 promoter act: inconclusive; ELG1 genotox: inconclusive

What do the screens show for `O=C(N/N=C/c1cccnc1)c1cccc(NC(=O)c2ccc(Cl)cc2)c1`?
FLuc counter: 0%; Rab9 prom act: -2%; NPC1 promoter act: 1%; ELG1 genotox: 3%

What do the screens show for `COc1ccccc1NC(=O)c1cnc(SCC(=O)NCC2CCCO2)n(C)c1=O` (stereo not drawn)?
FLuc counter: 5.4µM*; Rab9 prom act: -1%; NPC1 promoter act: -2%; ELG1 genotox: 6%

What do the screens show for `Cc1cccc(Nc2nc(-c3ccc(F)cc3)cs2)n1`?
FLuc counter: 5.4µM*; Rab9 prom act: 3.5µM*; NPC1 promoter act: 3.5µM*; ELG1 genotox: inconclusive

How did CC=O do in these assays?
SMN2 splice enh: -5%

What do the screens show for `O=C(Nc1cccc(Cl)c1)c1cc(S(=O)(=O)N2CCCc3ccccc32)ccc1F`?
FLuc counter: -9%

Results for Nc1nc2ccccc2n1/N=C/c1ccc2c(c1)OCO2 ?
FLuc counter: 11µM*; Rab9 prom act: 4µM*; NPC1 promoter act: 2µM*; ELG1 genotox: inconclusive

What do the screens show for `Cc1c(C(=O)N2CCOCC2)oc2ccc(Br)cc12`?
FLuc counter: -17%; Rab9 prom act: 25%; NPC1 promoter act: -4%; ELG1 genotox: 10%

Results for CCOC(=O)c1sc2nc3c(SCCC(=O)O)cc(C(=O)c4cc(OC)ccc4O)cn3c(=O)c2c1C ?
SMN2 splice enh: -20%; FLuc counter: 3µM*; Rab9 prom act: 2%; NPC1 promoter act: 1%; ELG1 genotox: 1%

How did CC(=O)Nc1cccc(NC(=O)c2oc3ccccc3c2C)c1 do in these assays?
SMN2 splice enh: 11µM*; FLuc counter: 6µM*; Rab9 prom act: 3.5µM*; NPC1 promoter act: 3.2µM*; ELG1 genotox: inconclusive

How did Cc1nn(-c2ccc(C(F)(F)F)cn2)c(C)c1Oc1ccccc1O do in these assays?
SMN2 splice enh: -11%; FLuc counter: inconclusive; Rab9 prom act: -1%; NPC1 promoter act: 6%; ELG1 genotox: 4%

Screens deposited in PubChem by National Center for Advancing Translational Sciences (NCATS).
